Pf growth 96h: P. falciparum growth inhibition at 96 hour, primary screen for plastid delayed-death inhibitors | 320,000 compounds, 6.9% hits | AID 504834 | Potency, µM (series often up to 28.7 µM), most hits filed as inhibitors | P. falciparum luciferase reporter growth, 96 h
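Erythrocytes infected with luciferase-expressing P. falciparum were dispensed at 2% hematocrit and 0.05% parasitemia (final), then incubated with compounds 96 hours at 37 C in 5% CO2. Luminescence after detection reagent addition reported growth.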
AMA1 RON2 block: inhibitors of Plasmodium falciparum AMA1-RON2 interaction; Potency, µM (doses to about 58.2 µM), most hits filed as inhibitors; AlphaScreen AMA1-biotinylated RON2 peptide binding; 360,000 compounds, 0.2% hits; further: nearly all actives have a fitted effect of over 45% in size
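AMA1 (3D7) with his tag at 25 nM final met compounds first, then biotinylated RON2 peptide at 25 nM; detection used donor plus acceptor beads, 10 µg/mL apiece, read by AlphaScreen after 30 min at room temperature.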
Pf growth 48h: P. falciparum growth inhibition at 48 hours (one generation). 310,000 compounds, 5.9% hits. Potency, µM (doses to about 28.7 µM), usual class: inhibitors. P. falciparum luciferase growth in erythrocytes, 48 h
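First compound was added to culture medium, then infected red cells at 0.1% parasitemia and 2% hematocrit (final). After incubation at 37 C under 5% CO2, luciferase detection reagent was dispensed and light output recorded.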
SARS PLP yeast: SARS-CoV PLP inhibition in yeast; S. cerevisiae expressing SARS-CoV PLpro, growth rescue; 330,000 compounds, 0.19% hits; Potency, µM (series often up to 32.9 µM), hits mostly activators; calls by dose curve; further: nearly all actives have a fitted effect of over 55% in size
Each line names hits and unclear results; the compound was inactive in the other large screens. Sampled rows, rich in hits. Any-hit rate of the full collection: about 9.4%. Unless noted, the call rests on the fitted dose curve; in most records, active means well fitted curve in the direction sought with a large enough effect; inconclusive means small, poorly fitted or top-dose-only effect, or another doubt; inactive means no such curve, though single readings can be large; an effect the other way counts as inactive or inconclusive.

CCOC(=O)c1ccc(NC(=O)NCc2ccccc2OC)cc1	Pf growth 96h 13µM, Pf growth 48h inconclusive
COc1ccc(OCc2nc3c4c(ncn3n2)-c2ccccc2CC42CCCC2)cc1	Pf growth 96h 13µM, Pf growth 48h inconclusive
COc1cc(CNCCO)cc(Br)c1OCc1ccccc1Cl	Pf growth 96h 12µM, Pf growth 48h inconclusive
COc1ccccc1NC(=O)COC(=O)c1ccc2c(c1)nc(C)n2-c1ccccc1	none
N#C/C(=C/c1cccs1)c1nc2ccccc2[nH]1	Pf growth 96h inconclusive, Pf growth 48h inconclusive
Cc1ccc(C2=NOC(=O)/C2=C\C=C\c2ccccc2)cc1	Pf growth 96h 2.9µM
COc1ccc(NC(=O)C(c2ccc(Cl)cc2)C(C)C)cn1 (centres undefined)	Pf growth 96h inconclusive, Pf growth 48h 1.5µM
CCC(C(=O)Nc1ccccc1F)n1nc(C)c2c(C)n(-c3ccccc3)nc2c1=O (centres undefined)	Pf growth 96h 15µM, Pf growth 48h inconclusive
CCOC(=O)C1(CCOc2ccccc2)CCN(Cc2cccc(OC)c2O)CC1	Pf growth 48h 0.59µM
CCOC(=O)c1cc(-c2ccc(C)cc2)n(CCC(=O)NCCCOC)c1C	none (no result: Pf growth 96h)
COc1cccc(NC(=O)NCCc2ccc(Cl)cc2)c1	Pf growth 48h inconclusive
Cc1ccc(C)c(NC(=O)COC(=O)c2ccc[n+]([O-])c2)c1	none (no result: Pf growth 96h, Pf growth 48h)
COc1ccc(C2CC(c3cccs3)=NN2C(=O)CSc2nc(=O)n3ccccc3n2)cc1 (centres undefined)	Pf growth 96h 8.3µM, Pf growth 48h 13µM
Cc1nnc(NC(=O)C2CC(=O)N(Cc3ccccc3)C2)s1 (centres undefined)	Pf growth 96h inconclusive, SARS PLP yeast inconclusive
CCO[C@H]1O[C@@H]([C@H](COCc2ccccc2)OCc2ccccc2)[C@@H](OCc2ccccc2)[C@H]1O	Pf growth 96h 4.5µM, Pf growth 48h 6.4µM (no result: AMA1 RON2 block, SARS PLP yeast)
CC1CN(S(=O)(=O)c2cc(C(=O)N(CCc3ccccc3)Cc3ccccc3)ccc2Cl)CC(C)O1 (centres undefined)	Pf growth 96h 5.22µM, Pf growth 48h 5.22µM
CCn1c(CCNC(=O)c2ccc(C)cc2)n[nH]c1=S	none
COc1ccc(C(NC(=O)CC(C)C)c2c(O)ccc3ccccc23)cc1 (centres undefined)	Pf growth 48h inconclusive
Cc1cccc(C(=O)OCC(=O)N(C)CC(=O)Nc2ccc(Cl)c(C(F)(F)F)c2)c1	Pf growth 96h inconclusive, Pf growth 48h inconclusive
CCCN(CC1CCCO1)C(=O)CCc1nnc(CCc2ccc(OC)cc2)o1 (centres undefined)	none
Fc1cccc(/C=N/Nc2cc(N3CCOCC3)ncn2)c1	Pf growth 96h 2.3µM, SARS PLP yeast 2.8µM
COc1ccc(N2CCN(C(c3cc(OC)ccc3OC)c3nnnn3Cc3ccco3)CC2)cc1 (centres undefined)	Pf growth 96h inconclusive, AMA1 RON2 block inconclusive, Pf growth 48h 13µM
Cc1ccc2cc(NC(=O)C3(C)CCN(C)C3)ccc2n1 (centres undefined)	none (no result: Pf growth 96h, Pf growth 48h, SARS PLP yeast)
COc1ccc(-c2cc3c(=O)n(CC(=O)N4CCCC4)ncn3n2)cc1	Pf growth 96h inconclusive
O=C(CN(Cc1ccco1)C(=O)CCC(=O)Nc1ccccn1)NCCc1ccccc1	none
Cc1cccc(C)c1-n1nnnc1C(c1ccnc2ccccc12)N1CCN(C(=O)OCc2ccccc2)CC1 (centres undefined)	none (no result: Pf growth 96h, Pf growth 48h, SARS PLP yeast)
CCOC(=O)C1(CCOc2ccccc2)CCN(Cc2ccc(F)c(OC)c2)CC1	Pf growth 96h 15µM
CN(CC(=O)Nc1ccc(F)c(F)c1F)C(=O)c1cc(-c2ccncc2)nc2ccccc12	Pf growth 96h inconclusive, Pf growth 48h inconclusive
CCc1nc2ccc(C(=O)N3CCN(c4ccccc4)CC3)cc2nc1CC	Pf growth 96h 2.6µM
CCOC(=O)c1c(NC(C)=O)sc2c(OCC(O)CN(CC)CC)c(Br)ccc12 (centres undefined)	Pf growth 96h 7.38µM
Cc1cc(C)nc(NS(=O)(=O)c2ccc(NC(=O)c3ccc(S(=O)(=O)N4CC(C)OC(C)C4)cc3)cc2)n1 (centres undefined)	Pf growth 96h inconclusive, Pf growth 48h inconclusive
COc1ccc(C(=O)NCCCc2nc3ccccc3n2Cc2cc(C)ccc2C)cc1OC	Pf growth 96h 10µM, Pf growth 48h 12µM
Cc1ccc(C(=O)CSc2nnc(COc3ccccc3)o2)cc1	Pf growth 96h inconclusive
CN(C)/C=C/C(=O)c1cnc(-c2ccccc2Cl)s1	none
CN(C)c1ccc(/C=C2/C[N+](C)(C)C/C(=C/c3ccc(N(C)C)cc3)C2=O)cc1	AMA1 RON2 block 22µM (no result: Pf growth 96h, Pf growth 48h, SARS PLP yeast)
CCN(CC)CCN1C(=O)C2C3c4ccccc4C(c4ccccc43)C2C1=O (centres undefined)	Pf growth 96h 5.2µM, Pf growth 48h inconclusive
COc1ccc2c(c1)[C@H]1[C@H](CO2)[C@H](c2ccccc2)[C@]2(C)C(=O)Nc3cc(Cl)ccc3C(=O)N12	Pf growth 96h 1.85µM, Pf growth 48h 5.22µM
Cc1cccc(NC(=O)COc2cccc3c2CCNC3=O)c1	none (no result: Pf growth 96h, Pf growth 48h, SARS PLP yeast)
COc1ccc([C@H]2CC(=O)C=C(c3ccc(CNC(=O)OC(C)(C)C)cc3)C2)cc1	Pf growth 96h 5.9µM, Pf growth 48h 12µM
CCCCn1c(=S)[nH]c2ccc(N3CCOCC3)cc2c1=O	Pf growth 96h 8.28µM, Pf growth 48h inconclusive (no result: AMA1 RON2 block)
O=C(CN1C(=O)NC2(CCCc3ccccc32)C1=O)c1ccccc1F (centres undefined)	none (no result: Pf growth 96h, Pf growth 48h)
O=C(O)CNS(=O)(=O)c1c(Cl)cccc1Cl	none
CC(=O)c1ccc(NC(=O)CSc2nc(Nc3ccccc3)nc(N3CCOCC3)n2)cc1	Pf growth 48h inconclusive, SARS PLP yeast inconclusive
COc1ccc(CC(=O)Nc2c3c(nn2-c2cccc(C)c2C)CS(=O)C3)cc1OC (centres undefined)	Pf growth 96h 2.6µM
CCCC(=O)N1CCN(c2ccc([N+](=O)[O-])c(NC(C)c3ccccc3)c2)CC1 (centres undefined)	Pf growth 96h 9.28µM, Pf growth 48h 11.7µM, SARS PLP yeast inconclusive
CCOC(=O)c1cn(Cc2cccc(Cl)c2)nn1	none
CCn1ccc(C(=O)Nc2cccc(Cl)c2)n1	Pf growth 96h inconclusive
CCOC(=O)c1c(N)sc2c1CCN(Cc1ccccc1)C2	Pf growth 96h 0.95µM, Pf growth 48h 3.8µM (no result: AMA1 RON2 block, SARS PLP yeast)
CCC(Cc1ccccc1)NC(=O)c1cc(S(=O)(=O)N2CCCCC2)c[nH]1 (centres undefined)	Pf growth 96h 2.94µM
Cc1[nH]c(-c2ccccn2)nc(=S)c1Cl	Pf growth 96h inconclusive, Pf growth 48h inconclusive
CCn1c(=O)c(CCC(=O)NCC2CCCO2)c(C)c2c(C)nn(-c3ccc(C)cc3)c21 (centres undefined)	Pf growth 48h 5.2µM
COc1ccc(N2C(=O)CCC(C(=O)N3CCCCCC3)C2c2ccc(OC)c(OC)c2)cc1 (centres undefined)	none
COc1ccc(C(c2nnnn2CC2CCCO2)N2CCN(c3ccc(F)cc3)CC2)cc1 (centres undefined)	Pf growth 96h 8.3µM, Pf growth 48h inconclusive
COc1ccccc1N(C)c1cc2c(c3c1ccn3C)C1CCC2C1 (centres undefined)	AMA1 RON2 block 13µM (no result: Pf growth 96h, Pf growth 48h, SARS PLP yeast)

Bioassay records as filed in PubChem.
